Screening results as filed in PubChem.
ALR inh = human ALR oxidase inhibition via reduced H2O2; P55789; purified ALR, DTT oxidation, H2O2 HRP-luminol luminescence; inhibition, % (no concentration beside the values); 290,000 compounds, 3.8% hits;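 active = mean replicate inhibition above about 79%, with every replicate also reaching it, limit read from the data; inconclusive = only one of the two criteria met; inactive = mean below limit and not every replicate reaching it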
Target sequence (P55789 whole entry, looked up): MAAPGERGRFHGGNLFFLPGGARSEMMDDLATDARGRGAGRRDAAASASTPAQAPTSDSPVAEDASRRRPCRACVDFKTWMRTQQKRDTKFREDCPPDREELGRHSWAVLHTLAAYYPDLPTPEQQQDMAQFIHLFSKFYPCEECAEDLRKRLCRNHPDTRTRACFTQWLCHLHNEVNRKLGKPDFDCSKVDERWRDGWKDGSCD
SUMO HTRF inh = blocks human SUMOylation mediated by UBC9; P63279; HTRF SUMOylation assay, SAE1/SAE2 + UBC9, in vitro; inhibition, % at 35 µM; 290,000 compounds, 0.36% hits; in the data active = inhibition above about 50%, passing the limit was not always enough; inconclusive = no clear call, values can overlap the other calls
Target sequence (P63279 whole entry, looked up): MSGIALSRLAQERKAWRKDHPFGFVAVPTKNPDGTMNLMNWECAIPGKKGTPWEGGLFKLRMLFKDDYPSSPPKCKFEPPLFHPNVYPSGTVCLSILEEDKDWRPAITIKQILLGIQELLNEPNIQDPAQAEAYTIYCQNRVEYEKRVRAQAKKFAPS
Cardio protect = protects H9c2 cardiomyocytes from peroxide injury | H2O2 injury protection, ATPLite, 2 h | protection from H2O2 cell death, % at 20 µM | 360,000 compounds, 0.63% hits;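 active = compounds giving at least 50% protection of heart cells from peroxide-induced death in the single-dose screen, raw or plate-pattern-corrected value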
NTR1 ag = activates human neurotensin receptor 1; activation, % at 20 µM; AID 493036; 330,000 compounds, 0.17% hits; P30989; NTR1-U2OS beta-arrestin-GFP spot imaging, agonist mode;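 active = activation at or above 40% of the spot to cytoplasm intensity ratio, with at least 20 cells analyzed; inconclusive = wells under 20 cells, flagged as cytotoxic or low count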
Of the large screens only hits and unclear results are named; the others gave an inactive call. In the library only some 3.9% were active in any assay of this set; here they are far more common.

COc1ccc(C(=O)/C=C2\Sc3ccccc3N2C)cc1	none
Cc1cccc(C(=O)NC(=S)NNC(=O)Cc2ccccc2)c1	none (no result: ALR inh)
Cc1ccc(C(=O)CCNc2ccccc2)o1	ALR inh 97.5
COc1ccc(C(=O)NC(=S)NNC(=O)c2ccco2)cc1	ALR inh 100
CCOC(=O)c1ccc(S(=O)(=O)Nc2cc(C(=O)O)ccc2Cl)cc1	ALR inh 98.9
CCn1nc(C(=O)OCC(=O)c2c[nH]c3ccccc23)c2ccccc2c1=O	Cardio protect 58
CCOC(=O)C1=C(N)n2c(s/c(=C/c3ccccc3)c2=O)=C(C(=O)OCC)C1c1ccccc1 (configuration not stated)	none (no result: Cardio protect)
COCc1ccc(C(=O)N2CCCC(Nc3ccc(C(C)C)cc3)C2)s1 (configuration not stated)	ALR inh 92.9
CC1=[N+](C)N(c2ccccc2)C(=O)C1N=Cc1ccccc1Cl (configuration not stated)	ALR inh 77.2
COc1ccc(CCN2CC(C(=O)O)CC2=O)cc1OC (configuration not stated)	none
Cc1cccc(NC(=O)CSc2nc(-c3ccccc3)c(C#N)c(=O)[nH]2)c1C	ALR inh 91
CS(=O)(=O)N1CCN=C1SCc1ccccc1	none
O=C(CSC1=NCCN1)NC(c1ccccc1)c1ccccc1	ALR inh 99
N#Cc1ccccc1Cn1c(=O)n(Cc2ccc(C(=O)NCc3ccco3)cc2)c(=O)c2sccc21	ALR inh 94.1
Cc1cc(S(=O)(=O)N2CCN(CC(=O)N(C)Cc3ccccc3)CC2)ccc1Br	none (no result: ALR inh, SUMO HTRF inh)
Cc1ccc(-n2[nH]c(C)c(C=Nc3ccc4[nH]c(=O)[nH]c4c3)c2=O)cc1C	ALR inh 92
O=C1ON=C(c2ccccc2)/C1=C/c1ccc(O)cc1	ALR inh 86.8
CCOc1ccc(/C=N/N2C(C)CCCC2C)cc1OC (configuration not stated)	none (no result: ALR inh)
CN(C)/C=N/c1c(C(=O)NCc2ccccc2)nnn1Cc1ccccc1	none
CSCCC(NC(=O)c1ccco1)C(=O)NCc1ccc2c(c1)OCO2 (configuration not stated)	none (no result: ALR inh, SUMO HTRF inh)
Cc1ccc2cc(COC(=O)c3cccc([N+](=O)[O-])c3)c(=O)[nH]c2c1	none
c1ccc(-c2noc(CSc3nnnn3C3CCCCC3)n2)cc1	none (no result: ALR inh)
COc1cc(/C=N/NC(=O)C(=O)/C=C2\NC(C)(C)Cc3ccccc32)ccc1O	ALR inh 82
Cc1cc(/C=C2/C(=N)N3C(=NC2=O)SN=C3S(C)(=O)=O)c(C)n1-c1ccc(F)cc1	none
O=C(O)c1cccc(-n2c(/C=C/c3ccc([N+](=O)[O-])cc3)nc3ccccc3c2=O)c1	none
Cc1cccc(-c2nc(CS(=O)CC(=O)NC3CCCC3)c(C)o2)c1 (configuration not stated)	none (no result: ALR inh, NTR1 ag)
COc1ccc(-c2nn[nH]n2)cc1OC	none
Fc1ccc(-n2c(-c3cccs3)nc3nc4ccccc4nc32)cc1	none
COc1ccc(/C=C/C(=O)NC(=S)NNC(=O)Cc2cccs2)cc1	none
CC(=O)NC1CC2CCCC(C1)N2CC(=O)NCc1ccc(F)cc1 (configuration not stated)	none
CC(C)c1ccc(NC2CCCN(C(=O)c3ccsc3)C2)cc1 (configuration not stated)	ALR inh 98
Cc1ccc(NC2CCCN(C(=O)CSc3ccncc3)C2)cc1C (configuration not stated)	ALR inh 98
Cc1cccc(C(=O)N2CCCC(N3CCN(c4ccc(F)cc4)CC3)C2)n1 (configuration not stated)	ALR inh 99.0
CCOC(=O)C1=Nc2ccccc2C1=[N+]=[N-]	Cardio protect 72
O=C(c1ccc(OCCN2CCCCC2)cc1)c1c(-c2ccc(O)cc2)sc2cc(O)ccc12	ALR inh 90.9 (no result: SUMO HTRF inh)
Cc1cccc(C(=O)N2CCCC(N3CCN(c4ccccc4)CC3)C2)n1 (configuration not stated)	ALR inh 98.0
O=C1c2sc3nc4n(c(=O)c3c2CCC1Br)CCCCC4 (configuration not stated)	ALR inh 82.4
COc1ccc(CCNc2oc(-c3ccc(OC)c(OC)c3)nc2P(=O)(OC)OC)cc1OC	none
COc1ccc(NC(=O)c2ccco2)cc1NC(=O)c1ccco1	none
CCN(CC)c1ccc(C(=O)N/N=C(\C)c2ccc(O)cc2)cc1	ALR inh 93.7
NC(=O)C1CCCN(S(=O)(=O)c2ccccc2)C1 (configuration not stated)	none
CN(C(=O)CSc1nc(O)cc(=O)n1C1CCCC1)c1ccccc1	ALR inh 98
CCCN1C(=O)c2cc(C(=O)O)ccc2C1O (configuration not stated)	none
CCSc1nc2c(c(-c3ccc(C)o3)c1C#N)CCCC2	ALR inh 82.7
COCCN1CC(=O)N2C(c3cccc(C)c3)c3[nH]c4ccccc4c3C[C@H]2C1=O (some centres not stated)	none (no result: ALR inh)
O=C(/C=C/c1cccs1)N1CCN(c2ccc(O)cc2)CC1	ALR inh 99
Cc1cccc(-c2nc(CS(=O)CC(=O)N3CCc4ccccc4C3)c(C)o2)c1 (configuration not stated)	none (no result: ALR inh)
Cc1cc(Oc2ccc(N)cn2)cc(C)c1Cl	none
CCn1cc(C(=O)Nc2cccc(NC(C)=O)c2)c2cc(OC)c(OC)cc2c1=O	Cardio protect 54.9
Cc1ccc(C(=O)CSc2nc(O)cc(=O)[nH]2)cc1C	none (no result: ALR inh)
O=[N+]([O-])c1cccc(CN2CCN(c3ncccn3)CC2)c1	none
Clc1cccc(N/N=C/c2ccc(N3CCOCC3)cc2)c1	none
C=CCn1c(C(C)NC(=O)c2ccc(C)cc2)n[nH]c1=S (configuration not stated)	ALR inh 95.4
CCCCNc1cc(NC(C)=O)cc2cc(OC)c(OC)cc12	ALR inh 99
CC(=O)N1N=C(c2c(-c3ccccc3)c3cc(Br)ccc3[nH]c2=O)CC1c1ccco1 (configuration not stated)	none
N#CCCn1c(SCC(=O)c2c[nH]c3ccccc23)nc2ccccc21	Cardio protect 51.1
O=C(c1cc(-c2ccc(O)cc2)on1)N1CCCC1	ALR inh 99
COc1ccc(CCNc2nc(-c3ccc(NC(C)=O)cc3)cs2)cc1OC	ALR inh 96.6
COc1ccc(-c2cc(C(=O)NN)[nH]n2)cc1	none
Cc1[nH]c2ccccc2c1-c1nc2ccccc2[nH]1	ALR inh 89
CN1CCN(/N=C/c2ccc(N(C)c3ccccc3)cc2)CC1	ALR inh 99.1
O=C(COC(=O)/C=C/c1cccc([N+](=O)[O-])c1)NCC1CCCO1 (configuration not stated)	none
COc1ccc(N2CCC(CNC(=O)Nc3ccc(C)c(C)c3)C2)cc1 (configuration not stated)	none
COc1ccc(/C=C/C(=O)OCC(=O)Nc2ccc(Cl)cc2F)cc1S(=O)(=O)N1CCOCC1	none
Cc1ccccc1-c1nc(CS(=O)CC(=O)NCc2ccc3c(c2)OCO3)c(C)o1 (configuration not stated)	ALR inh 98
CC1CCCC(C)N1/N=C/c1ccc(O)cc1 (configuration not stated)	ALR inh 94
O=C(Cc1c(F)cccc1Cl)N1CCN(S(=O)(=O)c2cccc(F)c2)CC1	none (no result: SUMO HTRF inh)
Cc1[nH]nc2c1C1(CCN(Cc3ccccc3)CC1)C(C#N)=C(N)O2	none
CCOC(=O)C1=CN(Cc2cccc(F)c2)S(=O)(=O)NC1c1ccc(Br)cc1F (configuration not stated)	none (no result: ALR inh, SUMO HTRF inh)
Nc1ccc(C(=O)Nc2ccccc2C(=O)O)cc1	none (no result: ALR inh)
